Results from PubChem BioAssay (Tox21).
Values joined by “and” are separate entries in the source; they are usually repeats but may differ in a detail not shown here. Equal values may be shown once. Records with an inconclusive call do not appear. Entries that show only a call come without a potency. Active and inactive are the calls of the source. The call rests on the fitted dose curve; in most records, active means well fitted inhibition curve with a large enough effect in the repeat runs; inconclusive means weak or mixed curves; inactive means no such curve, though single readings can be large or run the other way.

Molecular target: Cytochrome P450 2C19 (Homo sapiens) (UniProt P33261)
Experiment: Cytochrome P450 Family 2 Subfamily C Member 19 (CYP2C19) small molecule antagonists: luciferase reporter qHTS assay (AID 1671197); further: nearly all actives have a fitted effect of over 65% in size
Conditions: P450-Glo CYP2C19 enzyme, luciferin luminescence, 1 h; series mostly up to 115 µM
Text: National Center for Advancing Translational Sciences [NCATS]
U.S. Environmental Protection Agency [EPA]
National Institutes of Environmental Health Sciences [NIEHS]
National Toxicology Program [NTP]
U.S. Food and Drug Administration [FDA]
Cytochrome P450 (CYP) enzymes are membrane-bound hemeproteins that play a key role in metabolism of drugs and xenobiotics. Evaluation of the effect of chemicals on CYP isozymes is useful to minimize the adverse drug reactions and toxicities in drug development process. Tox21 chemicals were tested for their effect on CYP enzyme activities by using P450-Glo (TM) screening systems (Promega Corporation, Madison, WI). These systems provide a luminescent method containing proluciferin substrates and are converted to luciferin products by CYP isozymes. The luciferin products formed are detected with a luciferin detection reagent, and the amount of light produced is proportional to CYP activity. P450-Glo (TM) CYP2C19 screening system (Catalog. No. V9880) was used to detect the compounds that interfere in CYP2C19 activity. The positive control compound used for CYP2C19 assay is ketoconazole (Sigma-Aldrich, St. Louis, MO).
Tox21 Assay Protocol Summary:
Two ul of enzyme-substrate mix was dispensed into medium binding white/solid 1536-well plates (Greiner Bio-One North America Inc., Monroe, NC) using a BioRaptr Flying Reagent Dispenser (FRD, Beckman Coulter, Brea, CA). Compounds dissolved in DMSO and positive control (ketoconazole) were transferred to the assay plates at 23 nl using a Pintool station (Wako, San Diego, CA). The assay plates were incubated at room temperature for 10 min. Then 2 ul of NADPH regeneration solution was added to each well of the assay plates using an FRD and incubated at 37C for 1 h. The reaction was stopped by adding 4 ul of detection reagent using an FRD and after 20 min incubation at room temperature the luminescence signal was measured using a ViewLux plate reader (Perkin Elmer, Shelton, CT). Data were expressed as relative luminescence units.
Potency means the concentration at half of the fitted maximal effect.

Sequence of Cytochrome P450 2C19 (Homo sapiens) (P33261 whole entry, looked up): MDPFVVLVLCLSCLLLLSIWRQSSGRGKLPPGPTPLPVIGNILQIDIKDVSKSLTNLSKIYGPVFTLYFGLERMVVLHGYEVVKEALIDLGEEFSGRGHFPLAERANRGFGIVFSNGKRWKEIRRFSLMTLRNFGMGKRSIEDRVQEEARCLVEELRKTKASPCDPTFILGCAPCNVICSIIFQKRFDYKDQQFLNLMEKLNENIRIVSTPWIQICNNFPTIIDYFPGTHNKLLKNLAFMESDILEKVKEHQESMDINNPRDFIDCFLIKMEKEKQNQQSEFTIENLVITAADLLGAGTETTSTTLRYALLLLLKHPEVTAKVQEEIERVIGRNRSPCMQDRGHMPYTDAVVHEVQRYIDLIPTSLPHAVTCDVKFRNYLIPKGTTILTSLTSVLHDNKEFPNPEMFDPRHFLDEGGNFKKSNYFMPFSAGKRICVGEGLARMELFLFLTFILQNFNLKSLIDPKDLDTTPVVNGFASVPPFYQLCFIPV

Compound	Potency
CCCCCCCCCCCCCC[N+](C)(C)C	63.2 µM (active)
O=C1OC2(c3ccc(O)cc3Oc3cc(O)ccc32)c2ccc(N=C=S)cc21	72.3 µM (active)
COc1ccc2cc1Oc1ccc(cc1)C[C@H]1c3c(cc4c(c3Oc3cc5c(cc3OC)CCN(C)[C@@H]5C2)OCO4)CCN1C	inactive
CCCCCCC1CCCC(=O)O1 (stereo not given)	inactive
C#C[C@]1(OC(C)=O)CC[C@H]2[C@@H]3CCC4=C/C(=N/O)CC[C@@H]4[C@H]3CC[C@@]21CC	4.36 µM (active)
Oc1cc(Cl)cc(Cl)c1Cl	inactive
O=C1c2ccccc2C(=O)N1SC1CCCCC1	25.2 µM (active) and 39.9 µM (active)
O=C(O)c1ccc2cc(C(=O)O)ccc2c1	32 µM (active)
O=[N+]([O-])c1ccc(F)c(Cl)c1	79.9 µM (active)
Cc1ccc(N/N=c2\c(=O)cc/c(=N\Nc3ccc(S(=O)(=O)O)cc3)c2=O)c(C)c1	79.6 µM (active)
Cc1c(F)c(N2CCNC(C)C2)cc2c1c(=O)c(C(=O)O)cn2C1CC1 (stereo not given)	inactive
Cc1cc(C(C)(C)C)c(O)c(C)c1Cn1c(=O)n(Cc2c(C)cc(C(C)(C)C)c(O)c2C)c(=O)n(Cc2c(C)cc(C(C)(C)C)c(O)c2C)c1=O	6.33 µM (active)
CC1(C)CC(O)CC(C)(C)N1	inactive
CCN(CCN)c1cccc(C)c1	7.17 µM (active) and 35.6 µM (active)
O=C1C(c2[nH]c3ccc(S(=O)(=O)O)cc3c2O)=Nc2ccc(S(=O)(=O)O)cc21	79.6 µM (active)
CCC(=O)OC(=O)CC	inactive
S=C([S-])NCCNC(=S)[S-].S=C([S-])NCCNC(=S)[S-].[Mn+2].[Zn+2]	4.36 µM (active)
Nc1nc(N)nc(-c2cc(Cl)ccc2Cl)n1	inactive
O=C(O)c1cc(-c2ccc(F)cc2F)ccc1O	inactive
CCO[Si](OCC)(OCC)OCC	inactive

Compound	Potency
CCN(CC)c1ccc2c(-c3ccc(S(=O)(=O)O)cc3S(=O)(=O)[O-])c3ccc(=[N+](CC)CC)cc-3oc2c1	92.2 µM (active)
Cc1c(N)cccc1C(F)(F)F	inactive
O=C(O)c1cc(=O)c2ccccc2o1	inactive
Nc1nc2c(ncn2COCCO)c(=O)[nH]1	inactive
CCCC[P+](C)(CCCC)CCCC	inactive
CCOc1ccc2ccccc2c1C(=O)N[C@@H]1C(=O)N2[C@@H]1SC(C)(C)[C@@H]2C(=O)O	inactive
COc1c(C)c2c(c(O)c1C/C=C(\C)CCC(=O)OCCN1CCOCC1)C(=O)OC2	inactive
CC(C)(C)C1CCC(=O)CC1	7.96 µM (active)
CCCCCC(C)OC(=O)COc1ccc(Cl)c2cccnc12 (stereo not given)	7.96 µM (active)
O=C(O)Cc1ccc2c(c1)C(=O)c1ccccc1CO2	inactive
c1ccsc1	inactive
Clc1ccnc(Cl)n1	inactive
O=C(O)c1cc(N=Nc2ccc([N+](=O)[O-])cc2)ccc1O	39.2 µM (active)
CCC(=O)C(=O)CC	41.6 µM (active)
c1ccc(C(O[C@@H]2CCCN(CCc3ccc4c(c3)OCO4)C2)c2ccccc2)cc1	35.6 µM (active)
O=C(O)c1cc(O)c2ccccc2c1O	7.1 µM (active)
CC(C)(C)c1csc(-c2cc3cc(OCc4ccccc4CC(=O)O)ccc3o2)n1	inactive
NC(=O)c1cccc([N+](=O)[O-])c1	inactive
CC/C=C\CCCCCO	inactive
CCCCCCOC(=O)C(C)CC (stereo not given)	inactive
